# Screening data: PubChem, National Center for Advancing Translational Sciences (NCATS)
# Shiga inhibitor: blocks Shiga toxin action in Vero cells; Vero cells, Shiga toxin protein synthesis inhibition reporter; inhibition, % at 38.7 µM; hit rate 9.2% among 290,000; AID 2315; in the data active means inhibition mostly above about 28%, no sharp cut-off; inactive means mostly below about 43%
# CHX counter: counter-screen for Shiga toxin inhibitors: cycloheximide protein synthesis inhibition; cell reporter, cycloheximide protein synthesis inhibition counterscreen; max response, %; hit rate 12% among 300,000; in the data active means max response mostly above about 13%, no sharp cut-off; inactive means mostly below about 14%; further: read at 38.3 µM for the half of the compounds with a filed dose
# TbPYK inhibitor: inhibitors of Trypanosoma brucei pyruvate kinase; Q57TT1; TbPYK enzyme, Kinase-Glo Plus ATP luminescence, 45 min; Potency, µM (series often up to 76.8 µM), most hits filed as inhibitors; hit rate 0.12% among 410,000; AID 624173; further: nearly all actives have a fitted effect of over 50% in size
#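 Readout: single end-point luminescence (Kinase-Glo Plus, 10 min). Reaction conditions were TbPYK/substrate plus 130 uM ADP, 45 min at RT, pH 7.2 TEA buffer. No-enzyme wells served as controls, and data were normalized before concentration-response fitting.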
# LmPK inhibitor: LmPK (Leishmania mexicana) enzyme inhibition. purified LmPK, Kinase-Glo ATP luminescence, 1 h. AID 1721. Q27686. hit rate 0.37% among 290,000. Potency, µM (highest dose often 57.5 µM), actives largely listed as inhibitors
#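 In 50 mM imidazole pH 7.2 with 7 mM MgCl2, LmPK (0.1 nM) turned over PEP (0.5 mM) and ADP (0.1 mM) for 1 h at room temperature. Luciferase read-out of ATP.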
# RE007 growth inh: less growth of the S. pombe RE007 Vpr strain. S. pombe RE007 Vpr strain, BacTiter-Glo ATP luminescence, 24 h. Potency, µM (top dose mostly 92.2 µM), actives largely listed as inhibitors. hit rate 0.21% among 360,000; active means well fitted falling curve with a large enough effect; inconclusive means small, poorly fitted or top-dose-only effect; inactive means no such curve, though single readings can be large or run the other way; further: nearly all actives have a fitted effect of over 50% in size
#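 Fission yeast RE007 carrying one integrated HIV-1 vpr copy, seeded at OD 0.01 in PMG+AL medium with 23 nL pinned compound. Grown 24 h at 30 degrees; viability read by BacTiter-Glo luminescence after 5 min.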
# FBPA Giardia inh: Giardia lamblia aldolase inhibition | A8B2U2 | purified Giardia FBPA | Potency, µM (titrated, usually from 59.6 µM), actives largely listed as inhibitors | hit rate 0.71% among 290,000 | AID 2451; further: nearly all actives have a fitted effect of over 55% in size
# Target sequence (A8B2U2 whole entry, looked up): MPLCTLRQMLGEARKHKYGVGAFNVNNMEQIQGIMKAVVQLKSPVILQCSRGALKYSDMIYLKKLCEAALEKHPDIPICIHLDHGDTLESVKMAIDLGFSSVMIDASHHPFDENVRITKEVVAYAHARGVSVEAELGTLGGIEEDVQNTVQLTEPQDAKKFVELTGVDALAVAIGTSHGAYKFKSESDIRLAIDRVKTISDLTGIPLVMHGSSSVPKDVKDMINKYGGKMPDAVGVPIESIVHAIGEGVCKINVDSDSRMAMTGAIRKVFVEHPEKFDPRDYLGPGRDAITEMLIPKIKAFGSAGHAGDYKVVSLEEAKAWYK
#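 40 nM FBPA preincubated 10 min at RT with compound (up to 57.5 uM final), then substrate plus GAPDH/TPI/NAD/arsenate coupling and diaphorase/resazurin added. Fluorescence read after 20 min at RT, 525/598 nm.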
# A number is an active result; – = inactive; ? = inconclusive; · = no result shown; + = active, no number. Many of the other results were omitted from the sample, so hits are more common in it than they were. Unless noted, the call rests on the fitted dose curve; in most records, active means well fitted curve in the direction sought with a large enough effect; inconclusive means small, poorly fitted or top-dose-only effect, or another doubt; inactive means no such curve, though single readings can be large; an effect the other way counts as inactive or inconclusive.
SMILES,Shiga inhibitor,CHX counter,TbPYK inhibitor,LmPK inhibitor,RE007 growth inh,FBPA Giardia inh
Cc1ccccc1C(=O)Nc1nnc(SCc2cc(=O)c3c(C)ccc(C)c3[nH]2)s1,·,·,–,·,·,·
CC(C)(C)c1ccc(C(=O)NCCCNC(=O)c2ccccn2)cc1,42,–,–,–,–,–
CC(=C\C(=O)O)/C(=C\c1cccc2ccccc12)C(=O)O,83,25,–,–,–,–
COC(=O)C1CCCCN1C(=O)c1ccc2oc(C(C)C)nc2c1 (centres undefined),57.2,27.1,–,–,–,–
CCOCCc1nn2c(=O)cc(COC(=O)c3ccc(NC(=O)c4ccc(F)cc4)cc3)nc2s1,·,·,–,·,·,·
CC[C@H](C)[C@H](NC(=O)[C@H](N)Cc1ccc(O)cc1)C(=O)N[C@@H](CC(N)=O)C(=O)N[C@@H](CC(C)C)C(=O)N[C@H](C(=O)N[C@@H](C(=O)N[C@@H](CCCN=C(N)N)C(=O)N[C@@H](CCC(N)=O)C(=O)N[C@@H](CCCN=C(N)N)C(=O)N[C@H](Cc1ccc(O)cc1)C(N)=O)[C@@H](C)O)[C@@H](C)CC,–,–,·,·,·,–
O=C1OC(c2ccc(Br)cc2)=N/C1=C\N1CCCCC1,66,23,–,–,–,–
COCCn1c(=O)c(CCc2ccccc2)nc2cnc(N(C)C)nc21,·,·,·,·,·,–
COc1ccc(Nc2nc(N)nc(CSCCO)n2)cc1,–,–,–,–,–,–
CCCC(=O)Nc1ccc(NCc2ccc(C)s2)cc1,–,+,–,–,–,–
Cc1cccc2cc(C3CC(c4ccco4)=NN3S(=O)(=O)c3ccccc3)c(Cl)nc12 (centres undefined),86.4,35.8,–,–,–,–
COc1ncc2nc(-c3ccccc3)c(=O)n(C3CC3)c2n1,·,·,·,·,·,–
O=C(CCCOc1ccc(Cl)cc1)N1CCCCC1,85,40,–,–,–,–
Cc1ccc(NS(=O)(=O)c2ccccc2)c(C)c1,–,–,·,·,·,·
COc1cccc(C(=O)Nc2ccc(-n3nncc3C(C)(C)C)cc2)c1,64,21,–,–,–,–
Cc1[nH]n(C(N)=S)c(=O)c1N=Nc1ccc(S(=O)(=O)N2CCCCCC2)cc1,–,–,–,–,–,?
O=C(O)CCC(=O)NNc1ncnc2ccccc12,73,46,–,–,–,–
CS(=O)(=O)Nc1ccc(C(=O)NCCSC2CCCCC2)cc1,–,–,–,–,–,–
CN(C(=O)CSc1nncn2c1cc1occc12)c1ccccc1,·,·,–,·,·,·
CC(C)C(=O)Nc1ccc(-c2nnc(-c3ccccc3)o2)cc1,119,72,–,–,–,–
COc1ccc(NC(=O)COc2ccc(Br)cc2)c(OC)c1,30,13,–,–,–,–
S=C(Nc1ccc2nccnc2c1)N1CCCC1,–,28,–,–,–,?
NC(CSSCC(N)C(=O)O)C(=O)O (centres undefined),–,–,–,·,·,–
Nc1ccc(-n2cnc3cc([N+](=O)[O-])ccc32)cc1,97,18,–,–,–,–
COCCNC(=O)/C(C#N)=C/C=C/c1ccccc1[N+](=O)[O-],–,17.3,–,–,–,–
SMILES,Shiga inhibitor,CHX counter,TbPYK inhibitor,LmPK inhibitor,RE007 growth inh,FBPA Giardia inh
N#Cc1cccc(NC(=O)N2CC[C@@]3(CCCN(C(=O)c4cc(C(F)(F)F)cc(C(F)(F)F)c4)C3)C2)c1,·,·,–,·,·,–
C#CCCCC(=O)Nc1ccccc1,·,·,·,·,·,–
COc1ccc(-c2nnc(SCC(=O)Oc3cc(C)ccc3C)o2)cc1,·,·,–,·,·,·
CCc1ccccc1N1CC(c2nc3ccccc3n2CCCOc2ccc(Cl)cc2)CC1=O (centres undefined),·,·,–,·,·,·
O=C(NCCOc1ccccc1)c1ccc2c(c1)OCO2,–,–,–,–,–,–
Cc1ncsc1CCOC(=O)c1ccccc1,58.0,37.7,–,–,–,–
COc1ccccc1CCNC(=O)C(=O)NCC1OCCN1S(=O)(=O)c1cccs1 (centres undefined),24.6,33.6,–,–,–,·
CCCn1nnc(NC(=O)c2cccc(OCC)c2)n1,129.9,44.7,–,–,–,–
CCOC(=O)c1ccc(NC(=O)N2CCc3ccccc32)cc1,58.4,28.6,–,?,–,–
Nc1nnc(CSCc2ccccc2)s1,–,–,–,–,–,–
O=C(COc1ccc2ccccc2c1)N1CCCC1,79,40,–,–,–,–
COc1ccccc1NC(=O)c1sc2nc3n(c(=O)c2c1C)N=C(c1cccc(Br)c1)CS3,·,·,–,·,·,·
Cc1nn(CC(=O)NCc2ccc(F)cc2)c2ccccc12,·,·,–,·,·,·
Cc1[nH]c2ccccc2c1C(=O)CSC(=S)N(C)C,74,30,–,–,–,–
Cc1ccccc1NC(=O)c1sc2nc3c(cc2c1N)CCCC3,·,·,–,·,·,·
CC(C)(C)c1ccc(OCC(=O)NCc2ccco2)c(Br)c1,–,29.5,–,–,?,–
CCc1nc2oc3ccc(C)cc3c(=O)c2cc1C(=O)OC,30,24,–,–,–,–
CCN(CC)c1nc2c3c(nc4c(c3c1C#N)CC(=O)N4c1ccc(Cl)cc1)NC(C)=N2,–,–,–,–,–,–
CCOC(=O)c1ccc(Nc2ncnc3nc[nH]c23)cc1,44,22,–,–,–,–
CCCCOc1ccc(C(=O)N2CCCCCC2)cc1,+,28,–,–,–,–
CC(=O)c1ccc(N2CCc3ccccc3C2)c([N+](=O)[O-])c1,76,30,–,–,–,–
OCCCNC(=S)Nc1ccc2nccnc2c1,–,–,–,–,–,?
CC(=O)OCC(NC(=O)C(C)NC(=O)OC(C)(C)C)C1OC(n2cc(F)c(=O)[nH]c2=O)C(OC(C)=O)C1OC(C)=O (centres undefined),–,–,·,·,·,–
CC(/C=N/NC(=O)Cc1cccs1)=C\c1ccccc1,42.0,60.3,–,–,–,–
Cc1[nH]n(-c2ccccc2)c(=O)c1/C=C1/C=c2ccccc2=N1,–,17,–,–,–,–
SMILES,Shiga inhibitor,CHX counter,TbPYK inhibitor,LmPK inhibitor,RE007 growth inh,FBPA Giardia inh
Cc1[nH]n(C(N)=S)c(=O)c1N=Nc1cc(-c2ccc(Br)cc2)[nH]n1,–,35,–,–,–,–
CC(C)(C)c1ccc(OCc2ccc(C(=O)N/N=C/c3ccc(O)c(O)c3)cc2)cc1,63.9,17.8,–,–,–,–
COc1ccc(C(=O)NC(=S)NC(C)(C)C)cc1Br,71,21,–,–,–,–
CC(C)C[C@H](NC(=O)[C@H](CCCCN)NC(=O)CNC(=O)[C@H](CC(C)C)NC(=O)[C@@H](NC(=O)[C@@H]1CSSC[C@H](N)C(=O)N[C@@H](CO)C(=O)N[C@@H](CC(N)=O)C(=O)N[C@@H](CC(C)C)C(=O)N[C@@H](CO)C(=O)N[C@@H]([C@@H](C)O)C(=O)N1)C(C)C)C(=O)N[C@@H](CO)C(=O)N[C@@H](CCC(N)=O)C(=O)N[C@@H](CCC(=O)O)C(=O)N[C@@H](CC(C)C)C(=O)N[C@@H](Cc1cnc[nH]1)C(=O)N[C@@H](CCCCN)C(=O)N[C@@H](CC(C)C)C(=O)N[C@@H](CCC(N)=O)C(=O)N[C@H](C(=O)N[C@@H](Cc1ccc(O)cc1)C(=O)N1CCC[C@H]1C(=O)N[C@@H](CCCNC(=N)N)C(=O)N[C@H](C(=O)N[C@@H](CC(N)=O)C(=O)N[C@H](C(=O)NCC(=O)N[C@@H](CO)C(=O)NCC(=O)N[C@H](C(=O)N1CCC[C@H]1C(N)=O)[C@@H](C)O)[C@@H](C)O)[C@@H](C)O)[C@@H](C)O,–,–,·,·,·,–
CCc1ccc(OCC(=O)N(C)C)c(Br)c1,–,–,–,–,–,–
N#CC1(c2ccc(NC(=O)c3ccccc3)cc2)CCCC1,134.7,47.3,·,?,·,–
CCOc1ccc2[nH]c3c(NCCCOC)ncnc3c2c1,48,35,–,–,–,–
Cc1cn(C)c(CC(=O)NCc2ccccc2Cl)c1C(=O)O,·,·,–,·,·,·
O=C(CCCOc1ccccc1)Nc1nccs1,–,–,–,–,–,–
